Experimental findings from the supplement of paper PMC10849652 are described below.

Common to all, as to experiment: log2 fold change, soluble protein after heating vs DMSO (PISA); higher = thermal stabilisation; K562 cells, 10 uM, 30 min; active = over 0.2 and 3.5 SD of the protein, either way, in both replicates (recomputed)
Compound in test [1]: C1=CC=C(C=C1)[C@H](COC2=CC3=C(C=C2)NC(=O)N3)NC(=O)C4=CC=CN(C4=O)CC5=CC(=C(C=C5)F)F
The procedure, abridged: (§1)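 Thermal stability values are relative to control samples and come from duplicates. They are expressed as log2 fold changes. For measurement, K562 cells (2×10^6 cells/mL) received 10 μM compound for 30 min, and aliquots were heated for 3 min over 48°C-58°C, pooled, and extracted at 4°C in PBS with 0.5% NP-40. Soluble protein, the supernatant after 21,000xg for 90 min, was quantified by TMTpro 16plex LC-MS/MS with equalised channel sums.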

Compound in test [2]: CC1=C(SC2=C1C(=N[C@H](C3=NN=C(N32)C)CC(=O)N)C4=CC=C(C=C4)Cl)C
The procedure, abridged:
as §1

Compound in test [3]: CC1=C2C(=CC=C1)N=C(N(C2=O)C3=CC=CC=C3C)CN4C=NC5=C(N=CN=C54)N
The method, boiled down: as §1

Compound in test [4]: Cc1sc2c(c1C)C(c1ccc(Cl)cc1)=N[C@@H](CC(=O)OC(C)(C)C)c1nnc(C)n1-2
The procedure, abridged: as §1

Compound in test [5]: c1ccc([C@@H]2C[C@H]2NC2CCNCC2)cc1
The procedure, abridged:
as §1

Of roughly 7,900 targets only a part is listed; those with a hit were picked by preference. About 0.6% of all pairs of compound and target were hits. Unmarked numbers belong to inactive results.

Chain of UniProt O95602 (O95602 whole entry, looked up): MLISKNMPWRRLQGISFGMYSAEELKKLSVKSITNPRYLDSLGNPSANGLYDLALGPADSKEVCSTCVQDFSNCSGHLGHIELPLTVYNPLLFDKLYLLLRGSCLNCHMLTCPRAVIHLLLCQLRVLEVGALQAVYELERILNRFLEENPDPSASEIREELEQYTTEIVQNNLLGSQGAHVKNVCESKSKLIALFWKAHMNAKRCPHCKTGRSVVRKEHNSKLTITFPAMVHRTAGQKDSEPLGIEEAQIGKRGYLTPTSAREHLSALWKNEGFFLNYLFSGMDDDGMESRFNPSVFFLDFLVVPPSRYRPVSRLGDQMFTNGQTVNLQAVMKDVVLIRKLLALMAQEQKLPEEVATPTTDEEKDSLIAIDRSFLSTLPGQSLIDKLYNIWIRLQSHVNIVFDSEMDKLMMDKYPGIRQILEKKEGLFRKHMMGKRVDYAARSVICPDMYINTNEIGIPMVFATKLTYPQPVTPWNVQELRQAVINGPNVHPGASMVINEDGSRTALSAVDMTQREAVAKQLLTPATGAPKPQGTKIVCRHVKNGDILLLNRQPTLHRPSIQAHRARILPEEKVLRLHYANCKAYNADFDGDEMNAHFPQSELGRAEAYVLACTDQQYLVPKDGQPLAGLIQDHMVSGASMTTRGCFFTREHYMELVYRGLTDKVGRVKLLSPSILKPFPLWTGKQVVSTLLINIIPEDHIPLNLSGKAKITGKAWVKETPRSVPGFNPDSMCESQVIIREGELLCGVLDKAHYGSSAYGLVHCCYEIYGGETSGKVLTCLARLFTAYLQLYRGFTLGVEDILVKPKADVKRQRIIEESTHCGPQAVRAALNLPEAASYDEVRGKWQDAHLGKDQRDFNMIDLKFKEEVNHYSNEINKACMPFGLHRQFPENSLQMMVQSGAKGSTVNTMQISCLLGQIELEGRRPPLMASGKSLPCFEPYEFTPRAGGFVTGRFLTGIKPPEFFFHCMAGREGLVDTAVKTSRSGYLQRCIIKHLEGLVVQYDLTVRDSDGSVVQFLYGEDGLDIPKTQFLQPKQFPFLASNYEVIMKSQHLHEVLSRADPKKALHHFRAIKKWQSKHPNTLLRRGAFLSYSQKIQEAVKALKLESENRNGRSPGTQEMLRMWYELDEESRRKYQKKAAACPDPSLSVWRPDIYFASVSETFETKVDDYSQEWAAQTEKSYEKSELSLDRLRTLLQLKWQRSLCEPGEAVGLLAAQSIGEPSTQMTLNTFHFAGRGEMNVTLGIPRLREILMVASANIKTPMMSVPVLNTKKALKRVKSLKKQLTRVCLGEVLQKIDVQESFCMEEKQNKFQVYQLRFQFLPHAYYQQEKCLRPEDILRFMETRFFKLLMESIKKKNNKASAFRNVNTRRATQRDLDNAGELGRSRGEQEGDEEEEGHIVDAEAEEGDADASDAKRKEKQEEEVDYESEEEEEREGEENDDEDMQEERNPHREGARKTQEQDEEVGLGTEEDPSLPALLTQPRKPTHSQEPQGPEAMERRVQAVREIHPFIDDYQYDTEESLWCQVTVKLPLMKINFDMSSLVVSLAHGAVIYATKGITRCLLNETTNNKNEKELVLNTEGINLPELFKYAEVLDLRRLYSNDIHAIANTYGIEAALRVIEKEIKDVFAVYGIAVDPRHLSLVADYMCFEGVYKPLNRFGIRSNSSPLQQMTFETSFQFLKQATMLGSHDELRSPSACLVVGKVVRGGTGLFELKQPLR
Chain of UniProt Q9H0R6 (Q9H0R6 whole entry, looked up): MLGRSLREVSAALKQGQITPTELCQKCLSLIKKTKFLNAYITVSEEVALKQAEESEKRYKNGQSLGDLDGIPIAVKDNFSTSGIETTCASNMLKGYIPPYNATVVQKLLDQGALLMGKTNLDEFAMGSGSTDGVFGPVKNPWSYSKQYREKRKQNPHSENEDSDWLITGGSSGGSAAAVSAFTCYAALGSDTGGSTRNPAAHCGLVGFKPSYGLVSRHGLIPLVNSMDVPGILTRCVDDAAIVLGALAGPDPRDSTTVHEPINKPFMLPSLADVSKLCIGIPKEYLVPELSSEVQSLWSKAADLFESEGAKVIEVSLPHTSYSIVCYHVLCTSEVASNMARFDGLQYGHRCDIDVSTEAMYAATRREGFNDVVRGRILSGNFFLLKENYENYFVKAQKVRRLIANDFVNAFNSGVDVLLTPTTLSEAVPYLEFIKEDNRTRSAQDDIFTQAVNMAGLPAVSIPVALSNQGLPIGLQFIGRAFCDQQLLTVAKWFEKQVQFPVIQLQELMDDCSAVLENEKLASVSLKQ
Chain of UniProt Q9NP80 (Q9NP80 whole entry, looked up): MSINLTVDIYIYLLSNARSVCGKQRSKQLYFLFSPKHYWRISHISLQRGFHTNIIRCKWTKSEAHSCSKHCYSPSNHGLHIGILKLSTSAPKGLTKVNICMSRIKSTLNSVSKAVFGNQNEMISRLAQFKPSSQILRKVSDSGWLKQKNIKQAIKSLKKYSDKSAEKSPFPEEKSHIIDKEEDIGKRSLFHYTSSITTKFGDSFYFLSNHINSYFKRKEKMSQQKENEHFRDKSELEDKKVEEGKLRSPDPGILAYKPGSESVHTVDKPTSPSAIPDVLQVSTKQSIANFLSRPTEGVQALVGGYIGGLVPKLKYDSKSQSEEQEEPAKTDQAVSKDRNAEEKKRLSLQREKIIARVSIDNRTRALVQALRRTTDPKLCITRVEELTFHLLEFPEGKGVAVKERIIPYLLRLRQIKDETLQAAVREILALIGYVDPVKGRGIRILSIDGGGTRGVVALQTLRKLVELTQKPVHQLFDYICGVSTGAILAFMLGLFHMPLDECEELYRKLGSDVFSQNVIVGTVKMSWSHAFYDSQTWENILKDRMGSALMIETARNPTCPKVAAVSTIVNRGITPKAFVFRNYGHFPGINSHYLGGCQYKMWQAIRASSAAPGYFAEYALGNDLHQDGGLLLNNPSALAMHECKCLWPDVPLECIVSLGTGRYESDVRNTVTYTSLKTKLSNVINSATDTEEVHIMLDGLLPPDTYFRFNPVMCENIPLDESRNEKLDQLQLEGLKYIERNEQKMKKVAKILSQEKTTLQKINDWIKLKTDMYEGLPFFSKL
Chain of UniProt Q8N8N7 (Q8N8N7 whole entry, looked up): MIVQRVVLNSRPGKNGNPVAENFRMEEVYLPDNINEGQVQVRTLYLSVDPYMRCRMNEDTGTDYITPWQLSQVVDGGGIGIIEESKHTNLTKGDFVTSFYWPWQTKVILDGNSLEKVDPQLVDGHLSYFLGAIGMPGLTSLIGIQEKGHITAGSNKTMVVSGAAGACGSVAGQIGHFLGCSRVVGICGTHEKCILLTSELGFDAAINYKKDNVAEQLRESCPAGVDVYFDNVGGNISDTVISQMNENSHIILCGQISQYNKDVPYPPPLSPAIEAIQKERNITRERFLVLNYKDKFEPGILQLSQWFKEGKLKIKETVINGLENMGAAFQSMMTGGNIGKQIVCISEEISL
Chain of UniProt Q8TAP8 (Q8TAP8 whole entry, looked up): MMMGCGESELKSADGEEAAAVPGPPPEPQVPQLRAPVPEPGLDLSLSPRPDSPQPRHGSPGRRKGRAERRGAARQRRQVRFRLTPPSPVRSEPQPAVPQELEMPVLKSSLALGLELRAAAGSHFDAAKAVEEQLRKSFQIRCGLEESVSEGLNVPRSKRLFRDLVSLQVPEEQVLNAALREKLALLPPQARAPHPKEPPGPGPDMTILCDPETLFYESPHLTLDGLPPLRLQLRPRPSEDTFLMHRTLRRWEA
Chain of UniProt Q8NBL1 (Q8NBL1 whole entry, looked up): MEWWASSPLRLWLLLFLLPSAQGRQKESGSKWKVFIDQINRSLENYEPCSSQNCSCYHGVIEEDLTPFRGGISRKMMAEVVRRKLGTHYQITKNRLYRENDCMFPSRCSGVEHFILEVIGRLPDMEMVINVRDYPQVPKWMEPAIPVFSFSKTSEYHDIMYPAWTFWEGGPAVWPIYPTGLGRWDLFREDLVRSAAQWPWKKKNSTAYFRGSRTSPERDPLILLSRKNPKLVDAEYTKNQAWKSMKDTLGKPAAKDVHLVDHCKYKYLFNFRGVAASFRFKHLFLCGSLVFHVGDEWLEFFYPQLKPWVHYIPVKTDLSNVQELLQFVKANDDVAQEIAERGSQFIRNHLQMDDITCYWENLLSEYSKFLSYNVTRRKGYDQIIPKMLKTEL
Chain of UniProt Q8WUM4 (Q8WUM4 whole entry, looked up): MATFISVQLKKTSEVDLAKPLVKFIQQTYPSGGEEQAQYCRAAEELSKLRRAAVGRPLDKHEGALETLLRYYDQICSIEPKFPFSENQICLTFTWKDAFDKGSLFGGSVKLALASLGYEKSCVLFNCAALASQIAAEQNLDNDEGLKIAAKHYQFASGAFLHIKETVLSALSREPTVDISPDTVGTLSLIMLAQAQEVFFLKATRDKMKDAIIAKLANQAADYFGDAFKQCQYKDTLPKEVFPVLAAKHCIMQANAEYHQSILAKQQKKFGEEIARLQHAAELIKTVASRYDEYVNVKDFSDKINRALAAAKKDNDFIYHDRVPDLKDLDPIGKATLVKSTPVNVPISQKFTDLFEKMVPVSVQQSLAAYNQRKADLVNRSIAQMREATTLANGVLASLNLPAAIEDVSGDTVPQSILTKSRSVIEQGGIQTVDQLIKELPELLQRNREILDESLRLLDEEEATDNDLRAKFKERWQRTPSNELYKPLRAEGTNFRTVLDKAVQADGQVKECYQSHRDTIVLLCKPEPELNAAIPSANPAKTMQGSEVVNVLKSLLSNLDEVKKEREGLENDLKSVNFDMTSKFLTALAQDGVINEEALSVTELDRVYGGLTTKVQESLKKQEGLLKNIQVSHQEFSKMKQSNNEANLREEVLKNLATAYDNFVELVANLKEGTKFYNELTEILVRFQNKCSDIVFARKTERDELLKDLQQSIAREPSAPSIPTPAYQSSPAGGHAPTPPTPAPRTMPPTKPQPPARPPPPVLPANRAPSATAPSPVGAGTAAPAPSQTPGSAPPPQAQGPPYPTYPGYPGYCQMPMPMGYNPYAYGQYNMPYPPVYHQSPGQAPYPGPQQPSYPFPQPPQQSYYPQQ

Take PLD3 (UniProt Q8IV08): the log2 fold change in test [1] was 0.022; in test [2] it was 0.058; in test [3], 0.033; in test [4], 0.017; in test [5], 0.009.

For the target PPIL2 (UniProt Q13356), the log2 fold change in test [1] is -0.028; in test [2] it was 0.041; in test [3], 0.098; in test [4] it was -0.019; in test [5], -0.011.

As for PIKFYVE (UniProt Q9Y2I7), the log2 fold change in test [1] was -0.077; in test [2], 0.106; in test [3], 0.111; in test [4], 0.068; in test [5], -0.009.

As to PBK (UniProt Q96KB5), the log2 fold change in test [1] was -0.06; in test [2], 0.016; in test [3], 0.067; in test [4] it was 0.023; in test [5], -0.016.

Turning to PLA2G15 (UniProt Q8NCC3), the log2 fold change in test [1] was 0.02; in test [2] it was -0.01; in test [3], -0.034; in test [4], -0.001; in test [5], 0.

As for PEX11B (UniProt O96011), the log2 fold change in test [1] is -0.027; in test [2] it was 0.056; in test [3], -0.01; in test [4], -0.008; in test [5] it was -0.005.

PECAM1 (UniProt P16284): the log2 fold change in test [1] is 0.063; in test [2] it was 0.138; in test [3], 0.014; in test [4] it was -0.06; in test [5] it was 0.047.

With PDS5A (UniProt Q29RF7), the log2 fold change in test [1] is -0.34; in test [2] it was 0.066; in test [3], 0.096; in test [4], 0.038; in test [5] it was -0.105.

In the case of PIGG (UniProt Q5H8A4), the log2 fold change was 0.12 in test [1]; 0.031 in test [2]; -0.091 in test [3]; 0.006 in test [4]; -0.003 in test [5].

As to PDCD6IP (UniProt Q8WUM4), the log2 fold change in test [1] was -0.131; in test [2], 0.05; in test [3], 0.119; in test [4], -0.029; in test [5], -0.04.

With PRMT3 (UniProt O60678), the log2 fold change was -0.1 in test [1]; 0.077 in test [2]; 0.024 in test [3]; -0.013 in test [4]; 0.001 in test [5].

As to PPP1R35 (UniProt Q8TAP8), the log2 fold change in test [1] was 0.01; in test [2], 0.006; in test [3], 0.067; in test [4], 0.03; in test [5], 0.362 (active).

For PNPLA8 (UniProt Q9NP80), the log2 fold change in test [1] is 0.024; in test [2], 0.031; in test [3], 0.007; in test [4], -0.006; in test [5], 0.024.

Turning to POLR1A (UniProt O95602), the log2 fold change in test [1] is 0.049; in test [2], -0.043; in test [3], -0.044; in test [4] it was 0.096; in test [5], -0.015.

As for PTGR2 (UniProt Q8N8N7), the log2 fold change is 0.004 in test [1]; 0.055 in test [2]; 0.581 (active) in test [3]; -0.043 in test [4]; -0.091 in test [5].

For PDCD6 (UniProt O75340), the log2 fold change is -0.024 in test [1]; 0.057 in test [2]; 0.107 in test [3]; -0.052 in test [4]; 0.003 in test [5].

Consider PCNT (UniProt O95613), for which the log2 fold change was 0.037 in test [1]; -0.067 in test [2]; 0.11 in test [3]; 0.064 in test [4]; 0.105 in test [5].

On to PMM1 (UniProt Q92871), for which the log2 fold change is -0.031 in test [1]; -0.001 in test [2]; 0.091 in test [3]; 0.004 in test [4]; -0.006 in test [5].

For the target POGLUT1 (UniProt Q8NBL1), the log2 fold change was 0.039 in test [1]; -0.041 in test [2]; 0.082 in test [3]; 0.07 in test [4]; 0.015 in test [5].

PPM1G (UniProt O15355): the log2 fold change in test [1] is -0.139; in test [2], 0.025; in test [3], 0.081; in test [4], 0.002; in test [5], -0.089.

As for PIP4K2A (UniProt P48426), the log2 fold change in test [1] is -0.091; in test [2], 0.032; in test [3] it was 0.049; in test [4], 0.033; in test [5], -0.024.

Turning to QRSL1 (UniProt Q9H0R6), the log2 fold change in test [1] is -0.01; in test [2], 0.142; in test [3], 0.147; in test [4] it was 0.05; in test [5] it was 0.041.

Turning to PSME4 (UniProt Q14997), the log2 fold change was -0.041 in test [1]; 0.017 in test [2]; 0.017 in test [3]; -0.025 in test [4]; -0.048 in test [5].

Regarding PSMD1 (UniProt Q99460), the log2 fold change in test [1] was 0.017; in test [2], -0.087; in test [3], -0.058; in test [4] it was -0.017; in test [5], 0.

For PITRM1 isoform 2 (UniProt Q5JRX3), the log2 fold change in test [1] was 0.064; in test [2] it was -0.08; in test [3], 0.048; in test [4], -0.083; in test [5], 0.
